We go through 40 compounds from PubChem BioAssay (Tox21).

“And” between values parts separate entries of the source, which are not always exact repeats. Equal entries are not always repeated. Results filed as inconclusive are left out. The source made the active and inactive calls. Calls come from the whole dose curve; as a rule, active = well fitted cell-killing curve with a large enough effect in the repeat runs; inconclusive = weak or mixed curves; inactive = flat fitted curve, though single readings scatter.
% is set by controls: 0 for no effect and ±100 for the full control effect; potency is the fitted concentration of half-maximal effect.

A short description of the test: qHTS assay to identify small molecule antagonists of the estrogen related receptor (ERR) signaling pathway from Tox21 library - cell viability counter screen (AID 1224834). Note: nearly all actives have a fitted effect of over 30% in size. To be noted: ERR reporter cells viability, CellTiter-Fluor, 17.5 h; series mostly up to 92.4 µM; viability change, negative = cytotoxic: at the top concentration. The source says: National Center for Advancing Translational Sciences [NCATS]
NIH Chemical Genomics Center [NCGC]
U.S. Environmental Protection Agency [EPA]
National Institutes of Environmental Health Sciences [NIEHS]
National Toxicology Program [NTP]
U.S. Food and Drug Administration [FDA]
Estrogen related receptors (ERRs), the first orphan nuclear receptors discovered, play an important role in the control of cellular energy metabolism. ERRs are required for high-energy production in response to the environmental challenges. ERR-alpha was also identified as an adverse marker for breast cancer progression; ERR-alpha-positive tumors have a poor prognosis. To screen and to identify environmental compounds that perturb the ERR signaling pathways could provide valuable information for potential therapeutic or preventive measures in the treatment of metabolic disease. To differentiate true ERR antagonists or agonist from cytotoxic substances, the assay is multiplexed with cell viability assay.
Tox21 Assay Protocol Summary:
The ERR cells were dispensed at 2,000 cells/5 ul/well in 1536-well white plates using a Multidrop dispenser. After the assay plates were incubated at a 37 C/5% CO2 incubator for 6 hours, 23 nL of compounds dissolved in DMSO, positive and negative controls or DMSO only was transferred to the assay plate by a pin tool. The plates were incubated at 37 C for 17.5 hours. 1 ul/well of CellTiter-Fluor reagent was added into the assay plates using a Flying Reagent Dispenser. After 30-minute incubation at 37 C/5% CO2, the fluorescence intensity in the plates was measured using a ViewLux plate reader.
(In general: qHTS replaces the single test concentration by a dilution series.)
`CN=C=O`: the “viability change, negative = cytotoxic” value is 0.676% (inactive). The same measure, in the same setting: the figure for `CC(C)NCC(O)c1ccccc1Cl` (stereo not given) is 7.07% [at 42.5 µM] (inactive). In the case of `C#CCO`, the “viability change, negative = cytotoxic” value is 0.655% (inactive). As to `CC(Cc1ccc2c(c1)OCO2)NO` (stereo not given), the “viability change, negative = cytotoxic” value is 3.38% (inactive). Take `CC(=O)[O-].CC(=O)[O-].O.O.O.[Pb+2]`: the “viability change, negative = cytotoxic” value is 0.545% (inactive). As to `CCCCCCCCCCCCCCn1cc[n+](C)c1`, the Potency was 27.4 µM (active) and 30.3 µM (active). Regarding `Brc1cccc(-c2ccccc2)c1`, the “viability change, negative = cytotoxic” value is 0.673% (inactive). Regarding `COP(=S)(NC(C)C)Oc1ccc(C)cc1[N+](=O)[O-]` (stereo not given), the “viability change, negative = cytotoxic” value is -8.85% (inactive).

Regarding `CC[N+]1(CC)CCC(OC(=O)C(O)(c2ccccc2)c2ccccc2)C1` (stereo not given), the “viability change, negative = cytotoxic” value is 1.78% [at 42.5 µM] (inactive). Same read-out and setting: the result for `CCCCCON=O` reads 1.97% (inactive).

On to `C=C(C)C(=O)[O][Sn]([CH2]CCC)([CH2]CCC)[CH2]CCC`, for which the Potency was 1.72 µM (active). On to `Oc1ccc(Cl)c(Cl)c1`, for which the “viability change, negative = cytotoxic” value is -8.71% (inactive). For `Nc1ccc(N=Nc2ccccc2)cc1`, the Potency was 24.3 µM (active). For `Cc1ccc([N+](=O)[O-])[c]2c1[O][Hg]2`, the Potency is 5.31 µM (active). Consider `CN`, for which the “viability change, negative = cytotoxic” value is -0.0159% (inactive). As for `O.O.O.O=C([O-])[C@H]([O-])[C@@H]([O-])C(=O)[O-].O=C([O-])[C@H]([O-])[C@@H]([O-])C(=O)[O-].[K+].[K+].[Sb+3].[Sb+3]`, the Potency was 17.3 µM (active).

For the compound `CCNS(=O)(=O)C(F)(F)C(F)(F)C(F)(F)C(F)(F)C(F)(F)C(F)(F)C(F)(F)C(F)(F)F`, the “viability change, negative = cytotoxic” value is -5.6% (inactive).

Regarding `CC(O)C(=O)[O][Hg][c]1ccccc1` (stereo not given), the Potency is 4.33 µM (active). For the compound `C#CC1(O)CCCCC1`, the “viability change, negative = cytotoxic” value was 0.154% (inactive). With `c1ccc2c(c1)cc1ccc3cccc4ccc2c1c34`, the “viability change, negative = cytotoxic” value was 11.5% (inactive).

On to `N#Cc1ccc(N(CC(N)=O)CC(F)(F)F)cc1C(F)(F)F`, for which the “viability change, negative = cytotoxic” value was -1.83% (inactive).

Regarding `[O-][Cl+3]([O-])([O-])O`, the “viability change, negative = cytotoxic” value is 1.65% (inactive). As for `CCCCn1cc[n+](C)c1.[Cl][Fe-]([Cl])([Cl])[Cl]`, the “viability change, negative = cytotoxic” value was 0.524% (inactive). With `C[C@]12C/C(=C/O)C(=O)C[C@@H]1CC[C@@H]1[C@@H]2CC[C@@]2(C)[C@H]1CC[C@]2(C)O`, the Potency was 55 µM (active). For `c1cc[n+]2c(c1)-c1cccc[n+]1CC2`, the “viability change, negative = cytotoxic” value is 3.42% [at 42.5 µM] (inactive).

As for `CCC[CH2][Sn]([CH2]CCC)([CH2]CCC)[O][Sn]([CH2]CCC)([CH2]CCC)[CH2]CCC`, the Potency is 1.06 µM (active). Turning to `CO/N=C(\C(=O)OC)c1ccccc1CO/N=C(\C)c1cccc(C(F)(F)F)c1`, the “viability change, negative = cytotoxic” value was -9.35% (inactive). In the case of `CC(=O)C(Cl)C(=O)N(C)C` (stereo not given), the “viability change, negative = cytotoxic” value was -11.3% (inactive). Take `FC(F)C(F)(F)OCC(Cn1cncn1)c1ccc(Cl)cc1Cl` (stereo not given): the Potency was 43 µM (active). For the compound `CC(=O)[O][Sn]([c]1ccccc1)([c]1ccccc1)[c]1ccccc1`, the Potency is 0.217 µM (active). For the compound `COc1ccc2[nH]cc(CCN(C(C)C)C(C)C)c2c1`, the “viability change, negative = cytotoxic” value is 0.0853% (inactive). Same read-out and setting: the result for `CN/C(=N\[N+](=O)[O-])NCc1cnc(Cl)s1` reads 3.47% (inactive). Still for that read-out and setting: the result for `Clc1cc(Cl)c(-c2cc(Cl)c(Cl)cc2Cl)cc1Cl` reads 0.967% [at 42.5 µM] (inactive); that for `O=c1[nH]c2cc(Cl)ccc2n1C1CCNCC1`, -1.32% [at 42.5 µM] (inactive); that for `O=S(=O)(O)F`, 0.397% (inactive). As to `CC[C@H](C)[C@H]1O[C@]2(C=C[C@@H]1C)C[C@@H]1C[C@@H](C/C=C(\C)[C@@H](O[C@H]3C[C@H](OC)[C@@H](O[C@H]4C[C@H](OC)[C@@H](NC)[C@H](C)O4)[C@H](C)O3)[C@@H](C)/C=C/C=C3\CO[C@@H]4[C@H](O)C(C)=C[C@@H](C(=O)O1)[C@]34O)O2`, the Potency is 8.63 µM (active). In the case of `Cc1ccccc1OP(=O)(Oc1ccccc1C)Oc1ccccc1C`, the “viability change, negative = cytotoxic” value is -7.95% (inactive).

Take `CCOP(=O)(OCC)Oc1cc(C)nc(C(C)C)n1`: the “viability change, negative = cytotoxic” value is 1.29% (inactive). Regarding `CN(C)C(=S)SSC(=S)N(C)C`, the Potency is 339 nM (active) and 433 nM (active) and 473 nM (active).

Regarding `CCC[CH2][Sn]([CH2]CCC)([O]C(C)=O)[O]C(C)=O`, the Potency is 0.138 µM (active).
